# Reference: the supplement of paper PMC12645437, “Orthogonal IMiD-Degron Pairs Induce Selective Protein Degradation in Cells” (ACS Chemical Biology, 2025)
# The full ranking holds about 8,300 sequences; the median of “log2 fold change of degron read counts, EGFP-low vs EGFP+ sorted cells (limma voom), compound-induced degradation” is about -1.1, and the highest 2% start at about 3.2. The sample as a whole holds a higher share of the highest values than the screen did.
# T1: CRBN, Q96SW2
# T1 chain: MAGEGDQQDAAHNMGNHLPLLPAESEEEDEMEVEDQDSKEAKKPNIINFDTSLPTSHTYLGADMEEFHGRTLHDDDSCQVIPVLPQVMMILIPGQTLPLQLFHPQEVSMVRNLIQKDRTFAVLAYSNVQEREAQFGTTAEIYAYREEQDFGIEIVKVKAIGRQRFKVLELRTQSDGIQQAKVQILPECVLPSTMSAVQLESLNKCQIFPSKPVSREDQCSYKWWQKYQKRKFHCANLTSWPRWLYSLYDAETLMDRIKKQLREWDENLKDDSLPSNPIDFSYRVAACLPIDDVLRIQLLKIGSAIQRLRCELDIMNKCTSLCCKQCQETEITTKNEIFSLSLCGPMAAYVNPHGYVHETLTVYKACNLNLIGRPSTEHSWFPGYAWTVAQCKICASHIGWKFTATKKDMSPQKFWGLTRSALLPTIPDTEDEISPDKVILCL
# Target: T1, CRBN, Q96SW2
# Assay: log2 fold change of degron read counts, EGFP-low vs EGFP+ sorted cells (limma voom), compound-induced degradation; higher = more compound-induced degradation of the degron-EGFP fusion; degrons are variants of IKZF1/3 zinc finger 2; compound dose not given here
# Conditions: Jurkat, 18 h
# Description: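 Pooled library of 8380 IKZF3 ZF2 degron mutants (positions 146-167 varied within the IKZF3 130-189 degron; only the varied core is printed, flanks not printed) fused to EGFP with IRES-mCherry, lentivirally expressed in Jurkat cells. mCherry+ cells were treated with one IMiD compound for 18 h (dose not stated) and FACS-sorted into EGFP-low and EGFP+ populations. Degron sequences were counted by NGS, and log2FC (EGFP-low vs EGFP+) was estimated by limma voom over 3 biological replicates.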
# [1] = compound: compound 19 (5-tert-butyl-thalidomide)
# [2] = compound: compound 22 (5-morpholino-thalidomide)
# [3] = compound: compound 33 (diphenyl IMiD analogue)
# 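Also: pooled lentiviral library of zinc finger degron-EGFP fusions in mCherry-positive Jurkat cells, FACS-sorted after compound exposure, with degron abundance counted by next-generation sequencing.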
Sequence,log2 fold change of degron read counts [1],log2 fold change of degron read counts [2],log2 fold change of degron read counts [3],log2 fold change of degron read counts (compound: thalidomide)
"FVCEVCGAFFTQKGNLLRHIKL [46F_47V_49E_50V_52G_53A_54F_55F_67L_, Q9UKT9]",-0.979,-0.472,1.09,0.698
"FDCPQCGAMFTQKGNLLRHIKL [46F_47D_49P_50Q_52G_53A_54M_55F_67L_, Q9UKT9]",-2.55,-2.86,-1.76,-1.75
"FFCNQCGRSFTQKGNLLRHIKL [46F_47F_49N_50Q_52G_53R_54S_55F_67L_, Q9UKT9]",-2.31,-2.35,-2.54,-2.53
"FYCDQCGAEFTQKGNLLRHIKL [46F_47Y_49D_50Q_52G_53A_54E_55F_67L_, Q9UKT9]",-1.15,-2.26,-1.96,-3.08
"FNCPICGHAFTQKGNLLRHIKL [46F_47N_49P_50I_52G_53H_54A_55F_67L_, Q9UKT9]",-1.92,-2.91,-2.41,-1.74
"FWCPICGAEFTQKGNLLRHIKL [46F_47W_49P_50I_52G_53A_54E_55F_67L_, Q9UKT9]",2.47,2.5,1.96,0.113
"FDCNQCGHAFTQKGNLLRHIKL [46F_47D_49N_50Q_52G_53H_54A_55F_67L_, Q9UKT9]",-2.71,-2.67,-2.47,-2.94
"FKCDICGAEFTQKGNLLRHIKL [46F_47K_49D_50I_52G_53A_54E_55F_67L_, Q9UKT9]",-3.02,-3.75,-4.07,-2.58
"FKCSVCGHVFTQKGNLLRHIKL [46F_47K_49S_50V_52G_53H_54V_55F_67L_, Q9UKT9]",-3.06,-3.01,-3.11,-3.07
"FWCEQCGAQFTQKGNLLRHIKL [46F_47W_49E_50Q_52G_53A_54Q_55F_67L_, Q9UKT9]",0.92,2.94,0.838,-0.633
"FECPICGACFTQKGNLLRHIKL [46F_47E_49P_50I_52G_53A_54C_55F_67L_, Q9UKT9]",0.233,-0.321,2.66,2.94
"FFCPICGACFTQKGNLLRHIKL [46F_47F_49P_50I_52G_53A_54C_55F_67L_, Q9UKT9]",3.22,3.44,2.28,1.16
"FGCPICGACFTQKGNLLRHIKL [46F_47G_49P_50I_52G_53A_54C_55F_67L_, Q9UKT9]",3.9,2.82,2.74,1.24
"FRCPICGACFTQKGNLLRHIKL [46F_47R_49P_50I_52G_53A_54C_55F_67L_, Q9UKT9]",-0.121,0.343,1.61,1.35
"FHCPICGACFTQKGNLLRHIKL [46F_47H_49P_50I_52G_53A_54C_55F_67L_, Q9UKT9]",2.71,2.64,2.08,0.899
"FKCPICGACFTQKGNLLRHIKL [46F_47K_49P_50I_52G_53A_54C_55F_67L_, Q9UKT9]",-0.511,-2.33,-2.58,-0.71
"LQCEICGFFCTQKGNLLRHIKL [46L_47Q_49E_50I_52G_53F_54F_55C_67L_, Q9UKT9]",-0.636,-0.227,0.554,1.77
"FVCEICGRLFTQKGNLLRHIKL [46F_47V_49E_50I_52G_53R_54L_55F_67L_, Q9UKT9]",-1.71,-1.28,-0.137,0.207
"FWCNICGASFTQKGNLLRHIKL [46F_47W_49N_50I_52G_53A_54S_55F_67L_, Q9UKT9]",2.6,3.54,1.69,0.481
"FMCNICGASFTQKGNLLRHIKL [46F_47M_49N_50I_52G_53A_54S_55F_67L_, Q9UKT9]",-0.622,0.367,2.22,0.902
"FNCNICGASFTQKGNLLRHIKL [46F_47N_49N_50I_52G_53A_54S_55F_67L_, Q9UKT9]",1.49,0.652,0.369,-0.42
"FACNICGASFTQKGNLLRHIKL [46F_47A_49N_50I_52G_53A_54S_55F_67L_, Q9UKT9]",2.29,2.03,0.254,0.112
"FYCNICGASFTQKGNLLRHIKL [46F_47Y_49N_50I_52G_53A_54S_55F_67L_, Q9UKT9]",2.45,2.95,1.49,-0.148
"FQCNICGASFTQKGNLLRHIKL [46F_47Q_49N_50I_52G_53A_54S_55F_67L_, Q9UKT9]",0.609,1.43,1.22,3.34
"FHCDVCGAFFTQKGNLLRHIKL [46F_47H_49D_50V_52G_53A_54F_55F_67L_, Q9UKT9]",-1.48,-1.49,-1.88,-2.83
"FKCNICGAKFTQKGNLLRHIKL [46F_47K_49N_50I_52G_53A_54K_55F_67L_, Q9UKT9]",-2.4,-3.54,-2.58,-2.17
"FRCSVCGHFFTQKGNLLRHIKL [46F_47R_49S_50V_52G_53H_54F_55F_67L_, Q9UKT9]",-2.15,-2.33,-2.44,-1.78
"FVCEICGHLFTQKGNLLRHIKL [46F_47V_49E_50I_52G_53H_54L_55F_67L_, Q9UKT9]",-3.22,-3.09,-2.38,-2.39
